HepG2 tox: counter-screen for TGF-b inhibitors: cytotoxicity in HepG2 cells. Potency, µM (highest dose often 46.1 µM), without a hit: at the top dose activity change, negative = cytotoxicity, hits mostly cytotoxic. HepG2 CAGA-GFP viability, ATP luminescence, 18 h. 410,000 tested, 0.76% active
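HepG2 CAGA-GFP cells (1000/well, DMEM with 1% FBS) received compound, then TGF-beta at 500 pg/mL final, and were incubated 18 hours at 37 degrees C. Viability was read by CellTiter-Glo luminescence. Media-only wells were set as complete cell-killing and DMSO as no toxicity.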
HT1080-NT tox: kills 2HG-producing HT-1080-NT fibrosarcoma cells; HT-1080-NT fibrosarcoma viability, CellTiter-Glo ATP luminescence, 48 h; AID 686970; Potency, µM (highest dose often 46.1 µM), for inactives: at the highest dose activity, negative = less viability, hits mostly cytotoxic; 360,000 tested, 1.6% active;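 further: NT is the 2HG producing partner of a matched IDH1 knockdown line; 0% = DMSO-treated cells and -100% = media-only wells without cells; nearly all actives have a fitted effect of over 55% in size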
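750 cells/well, RPMI + 5% FBS; 2 h settle, compound pin-transfer, 48 h at 37 degrees C. CellTiter-Glo 10 min RT, luminescence. Normalized to DMSO and media-only wells.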
TGFb SMAD3 inh: TGF-b pathway inhibition; Potency, µM (doses to about 46.1 µM), for inactives: at the highest dose activity, negative = inhibition, usual class: inhibitors; AID 588855; 410,000 tested, 1.2% active; HepG2 CAGA-GFP TGF-b/SMAD3 reporter, GFP fluorescence, 18 h; TGF-beta stimulated, 500 pg/mL final; further: on the % scale 0 is the no-effect control and ±100 the full control effect; nearly all actives have a fitted effect of over 65% in size
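Per well, imaged GFP fluorescence of HEPG2 CAGA-GFP cells gives the signal; cells get compound, then TGF-beta (500 pg/mL final), 18 h at 37 degrees C; %Activity versus -TGF-beta and +DMSO controls.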
DT40 TDP1 no CPT: qHTS for Inhibitors of human tyrosyl-DNA phosphodiesterase 1 (TDP1): qHTS in cells in absence of CPT; DT40 Tdp1-/- hTDP1 cells, no CPT, ATP luminescence, 48 h; Potency, µM (top dose mostly 46.2 µM), for inactives: at the top dose activity change, negative = growth inhibition, hits mostly inhibitors; 420,000 tested, 15% active; AID 686978, 2013; further: on the % scale 0 is the no-effect control and ±100 the full control effect; nearly all actives have a fitted effect of over 55% in size
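Growth kinetics read by CellTiter-Glo luminescence after ≥48 hr at 37 °C. Cells: DT40 Tdp1-/- stably carrying human TDP1, 400 per well, compound exposure in the absence of CPT (DMSO vehicle).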
TDP1 cell CPT: DT40-hTDP1 cell growth loss with CPT | chicken DT40 Tdp1-/-;hTDP1 cells + 20 nM CPT, ATP luminescence, 48 h | Potency, µM (titrated, usually from 46.2 µM), without a hit: top-dose activity change, negative = growth inhibition, actives largely listed as inhibitors | 420,000 tested, 12% active | AID 686979; further: on the % scale 0 is the no-effect control and ±100 the full control effect; nearly all actives have a fitted effect of over 55% in size
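Cell growth measured by CellTiter-Glo luminescence after a minimum 48 h, 37 C compound exposure with 20 nM CPT in Tdp1-knockout DT40 cells stably expressing hTDP1, seeded 400/well; qHTS titration format.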
HT1080 IDH1KD tx: kills HT-1080 cells with IDH1 knockdown; 360,000 tested, 2% active; HT-1080 IDH1 knockdown viability, ATP luminescence, 48 h; Potency, µM (top dose mostly 46.1 µM), for inactives: top-dose activity, negative = toxicity, actives largely listed as cytotoxic;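 further: 0% = DMSO wells and -100% = cell-free medium wells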
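IDH1KD HT-1080 cells, 750/well, RPMI + 5% FBS; compound pinned after 2 h settling; 48 h, 37 °C; CellTiter-Glo luminescence; % activity normalised to DMSO and no-cell wells; curves fitted, classed by r2 and efficacy.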
* marks the source's active call; other numbers are inactive results; ? = inconclusive; . = no result given; [ ] = another dose, or the depositor's remark. An excerpt weighted towards active compounds, which were near 17% of everything screened. The call rests on the fitted dose curve; in most records, active means well fitted curve in the direction sought with a large enough effect; inconclusive means small, poorly fitted or top-dose-only effect, or another doubt; inactive means no such curve, though single readings can be large; an effect the other way counts as inactive or inconclusive. Potency means the concentration at half of the fitted maximal effect.

SMILES	HepG2 tox	HT1080-NT tox	TGFb SMAD3 inh	DT40 TDP1 no CPT	TDP1 cell CPT	HT1080 IDH1KD tx
CCOC(=O)CSc1nc2ccccc2c(=O)n1CC1COc2ccccc2O1 (centres undefined)	-4%	-5%	1%	18µM*	?	-9%
COc1cc([N+](=O)[O-])ccc1NC(=O)CSc1n[nH]c(C(C)C)n1	-2%	8%	4%	2%	6%	11%
Cc1ccc(-n2nnnc2SCn2nnc3ccccc3c2=O)c(C)c1	-21%	-3%	-4%	8.2µM*	9.2µM*	-25%
CSc1ccc(-c2ccc3c(c2)c(Sc2ccccc2)c(-c2ccccc2)n3C)cc1	.	-21%	.	-8%	-8%	-2%
COc1ccc(Nc2nnc(-c3ccc(C)c(S(N)(=O)=O)c3)c3ccccc23)cc1	16%	.	?	18µM*	18µM*	.
COc1cccc(C(=O)COc2cccc(NC(=O)c3cccc([N+](=O)[O-])c3)c2)c1	-23%	-18%	-9%	16µM*	?	-19%
Cc1ccccc1CNC(=O)CN1C(=O)CSc2ccc(S(=O)(=O)N(C)C)cc21	-5%	.	?	-2%	?	.
Cc1ccccc1Cn1c(SCc2ccc(C(=O)NC3CCCC3)cc2)nc2ccncc21	-12%	.	?	?	?	.
O=C(Nc1ccc2c(c1)OCCO2)C(CCc1ccccc1)N1CCC(Cc2ccccc2)CC1 (centres undefined)	-3%	-2%	-24%	16µM*	?	-21%
CCc1ccc(CN(Cc2ccco2)C(=O)COc2ccc(Cl)cc2C)cc1	-32%	.	-16%	?	?	.
CCc1ccc(/C=N/NC(=O)c2cc(C3CC3)nc3ccccc23)s1	-23%	?	-7%	2.3µM*	4.6µM*	1.8µM*
COc1cccc(-c2cn3ncsc3n2)c1	-22%	.	-9%	-11%	-13%	.
COc1ccc(Cn2cc(F)c(=O)n(C)c2=O)cc1[N+](=O)[O-]	-85%	2%	37%	-9%	-1%	1%
COc1ccc(NC(=O)CSCc2cc(=O)n3cc(C)sc3n2)cc1	2%	9%	-9%	2%	-8%	13%
Cc1ccc(-n2c(C)cc3c2CCCC3=O)cc1	-29%	-2%	-6%	?	-27%	?
Cc1cccc(N(CC(=O)NCCSCc2cccc(Cl)c2)S(=O)(=O)c2ccccc2)c1C	-26%	.	-19%	21µM*	?	.
Cc1cccn2c(=O)c(C=O)c(N3CCCCC3)nc12	-8%	3%	0%	-23%	0%	0%
O=C(Nc1ccc(OC(F)F)cc1)c1ccccn1	-14%	5%	-4%	3%	4%	2%
COc1ccc(N(CC(=O)NCCc2ccccc2)S(=O)(=O)c2ccc(OC)c(OC)c2)cc1	-12%	.	-3%	-28%	-15%	.
COC(=O)[C@]12CCCCC=C1N(Cc1ccc(Cl)cc1Cl)C(=O)[C@H](CC(=O)N1CCSCC1)C2	.	-14%	.	16µM*	?	-24%
CCN(CC)S(=O)(=O)c1ccc(N2CCOCC2)c(NC(=O)C23CC4CC(CC(Cl)(C4)C2)C3)c1	2%	1%	12%	23µM*	?	-2%
Cc1cccc(NC(=O)c2c(O)c3ccccc3n(C)c2=O)c1	-14%	-8%	11%	15µM*	?	-8%

Screening results: PubChem, National Center for Advancing Translational Sciences (NCATS)
